Experimental data as given in PubChem BioAssay AID624273 (Broad Institute, 2012).
About 230 (23%) of roughly 1,000 compounds were called active. About 1% were inconclusive and are not listed. How the calls were made is not given here. The list shows a part of the results. Measured potencies and affinities stand elsewhere.

What follows are molecules tested against Long-chain-fatty-acid--AMP ligase FadD28 (Mycobacterium tuberculosis (strain ATCC 25618 / H37Rv)) (UniProt P9WQ59) (assay: inhibitors of FadD28 bisubstrate probe binding, dose response, biochemical, fluorescence polarization, cherry-pick (AID 624273)). Conditions: series mostly up to 50 µM.
Chain of Long-chain-fatty-acid--AMP ligase FadD28 (Mycobacterium tuberculosis (strain ATCC 25618 / H37Rv)) (P9WQ59 whole entry, looked up): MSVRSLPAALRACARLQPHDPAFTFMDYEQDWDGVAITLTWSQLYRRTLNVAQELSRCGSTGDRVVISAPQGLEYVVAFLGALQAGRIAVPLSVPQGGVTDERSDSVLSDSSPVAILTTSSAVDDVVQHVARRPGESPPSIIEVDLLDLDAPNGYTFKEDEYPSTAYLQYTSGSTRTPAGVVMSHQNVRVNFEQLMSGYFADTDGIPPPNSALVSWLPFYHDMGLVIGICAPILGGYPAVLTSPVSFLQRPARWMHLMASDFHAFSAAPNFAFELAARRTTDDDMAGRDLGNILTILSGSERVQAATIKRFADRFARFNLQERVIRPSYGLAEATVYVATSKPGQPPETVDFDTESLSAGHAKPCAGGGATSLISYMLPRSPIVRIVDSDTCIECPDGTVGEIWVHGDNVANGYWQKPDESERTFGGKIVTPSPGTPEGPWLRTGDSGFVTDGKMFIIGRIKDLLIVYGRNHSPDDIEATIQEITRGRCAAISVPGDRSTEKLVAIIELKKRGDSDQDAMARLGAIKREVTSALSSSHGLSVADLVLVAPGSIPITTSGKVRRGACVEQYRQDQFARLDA
In the case of `COc1cc(Cl)ccc1NC(=O)COc1ccccc1C(=O)N1CCN(c2ccc(O)cc2)CC1`, the outcome is reported as “inactive”. With `CCCN1C(=O)c2ccccc2NC1c1ccc(Cl)cc1` (stereo unspecified) the outcome was “inactive”. For `CC(=O)c1cccc(NC(=O)CN(c2cccc(F)c2)S(C)(=O)=O)c1`, the outcome was “inactive”. With `COc1ccc(CNC(=O)COc2ccc(OC)cc2)cc1` the outcome was “inactive”. `COc1cccc(CNC(=O)CN(C)S(=O)(=O)c2cnc[nH]2)c1` was tested, and the outcome was “inactive”. With `COc1cccc(-c2cc(C(=O)Nc3ccncc3)c3ccccc3n2)c1` the outcome was “inactive”. With `COc1cnc(-c2cccc(C(F)(F)F)c2)c(NC(=O)c2cc3ccccc3s2)n1` the outcome was “inactive”. For `CCOc1ccc(N=Nc2c(C)[nH]n(-c3ccccc3)c2=O)cc1`, the outcome was “inactive”. `O/N=C1\CC/C(=N\O)c2nn(-c3ccccc3Cl)nc21` was tested, and the outcome was “inactive”. `O=C(CN1C(=O)NC2NC(=O)NC21)NC1CCCCC1` (stereo unspecified) was tested, and the outcome was “inactive”. In the case of `Cc1ccc(C(=O)COC(=O)c2cccc(NC(=O)c3ccc([N+](=O)[O-])cc3[N+](=O)[O-])c2)cc1`, the outcome is reported as “inactive”. For `COc1ccc(C(=O)/C(C#N)=N/Nc2cccc([N+](=O)[O-])c2)cc1`, the outcome was “inactive”. `N#Cc1c(-c2ccccc2)c(-c2ccccc2)nn(CC(=O)NNC(=O)Nc2ccc(Cl)c(Cl)c2)c1=O` was tested, and the outcome was “inactive”. With `N/C(=N\OC(=O)COc1ccc2ccccc2c1)c1ccncc1` the outcome was “inactive”. In the case of `COC(=O)c1c(-c2ccc(C)cc2)csc1NC(=O)C1CC=CCC1C(=O)O` (stereo unspecified), the outcome is reported as “inactive”. `Cc1ccc([N+](=O)[O-])cc1N=Nc1c(-c2ccc([N+](=O)[O-])cc2)[nH]n(C(N)=S)c1=O` was tested, and the outcome was “inactive”. `CCc1noc(C)c1C(=O)Nc1cc(S(=O)(=O)N2CCOCC2)ccc1OC(C)C` was tested, and the outcome was “inactive”. For `CCOC(=O)N1CCN(C2CC(=O)N(c3ccc(F)cc3)C2=O)CC1` (stereo unspecified), the outcome was “inactive”. For `C[C@@H]1CN([C@H](C)CO)C(=O)c2cc(NC(=O)Nc3ccc(C(F)(F)F)cc3)ccc2O[C@H]1CN(C)S(=O)(=O)c1ccc(Cl)cc1`, the outcome was “inactive”. In the case of `Cc1cc(=O)oc2c(CN3CCN(CCO)CC3)c(O)ccc12`, the outcome is reported as “inactive”. `Cc1cccc(C(=O)NNS(=O)(=O)c2ccc(F)cc2)c1O` was tested, and the outcome was “inactive”. In the case of `O=C(NNC(=O)c1ccc([N+](=O)[O-])cc1)c1ccc(NS(=O)(=O)c2cccs2)cc1`, the outcome is reported as “inactive”. `COc1cc(NC(=O)COC(=O)CC2CC3CCC2C3)cc(OC)c1` (stereo unspecified) was tested, and the outcome was “inactive”. In the case of `CCSc1ccccc1C(=O)Nc1cc(C)on1`, the outcome is reported as “inactive”. For `COc1cccc(C(=O)OCC(=O)NC(=O)NC2CCCC2)c1O`, the outcome was “inactive”. With `COC(=O)c1cc(C(=O)OCC(=O)NC2CCCC2)cc([N+](=O)[O-])c1` the outcome was “inactive”. With `CC(=O)NC(CCS(C)(=O)=O)C(=O)N1CCc2ccccc21` (stereo unspecified) the outcome was “inactive”. `COc1cccc(OCc2cc(C(=O)N(C)CCOc3ccc(C)cc3)no2)c1` was tested, and the outcome was “inactive”. With `CC(C)=NOc1cc(NC(=O)CCl)cc([N+](=O)[O-])c1` the outcome was “inactive”. With `C/C(=N\NC(=O)COc1ccccc1)c1ccc(O)cc1` the outcome was “inactive”. In the case of `Nc1nnnn1/N=C/c1cc(Cl)cc(Cl)c1O`, the outcome is reported as “inactive”. In the case of `O=C(O)Cn1c2ccccc2c2n[nH]c(=S)nc21`, the outcome is reported as “inactive”. For `CCOC(=O)c1cc(NC(=O)c2ccc(Cl)cc2)c(=O)n2c1oc1ccc(Cl)cc12`, the outcome was “inactive”. `S=c1nc[nH]c2c1sc1nc(-c3ccccc3)c3c(c12)CCCC3` was tested, and the outcome was “inactive”. For `CCn1c(SCC(=O)Nc2ccc(N3CCOCC3)cc2)nnc1-c1ccncc1`, the outcome was “inactive”. In the case of `Cc1ccc(C)c(NS(=O)(=O)c2ccc(NC(=O)CSc3ccc(Cl)cc3)cc2)c1`, the outcome is reported as “inactive”. `Cc1ccc(OCc2nc(-c3ccccn3)no2)cc1` was tested, and the outcome was “inactive”. `COc1ccc(CCNC(=O)c2ccc(NS(=O)(=O)c3ccc4[nH]c(=O)[nH]c4c3)cc2)cc1` was tested, and the outcome was “inactive”. In the case of `COc1ccc(CCNC(=O)c2ccccc2NS(=O)(=O)c2c(F)cccc2F)cc1`, the outcome is reported as “inactive”. With `CCC(C)(C)NC(=O)CN(C(=O)CCC(=O)Nc1nccs1)c1ccc2c(c1)OCO2` the outcome was “inactive”. For `COc1ccc(COc2ccc3c(C)cc(=O)oc3c2)cc1`, the outcome was “inactive”. With `Cc1ccc(S(=O)(=O)N(C)CC(=O)OCC(=O)NC(=O)Nc2ccc3c(c2)OCCO3)cc1` the outcome was “inactive”. `CCOC(=O)c1ccc(NC(=O)c2nc[nH]c2C(=O)N(CC)CC)cc1` was tested, and the outcome was “inactive”. `COc1ccc(S(=O)(=O)N2CCC(C(=O)NCCC(=O)NCc3ccncc3)CC2)cc1` was tested, and the outcome was “inactive”. `COC(=O)[C@H](Cc1ccccc1)NC(=O)NCc1ccc(C)cc1` was tested, and the outcome was “inactive”. `O=C(NCc1ccc(F)cc1)C(Cc1ccccc1)NS(=O)(=O)c1cccs1` (stereo unspecified) was tested, and the outcome was “inactive”. With `Cc1ccc(C)c(NC(=O)C(CC(=O)O)Cc2ccccc2)c1` (stereo unspecified) the outcome was “inactive”. In the case of `O=C(NC(Cc1ccccc1)C(=O)O)C1CCN(S(=O)(=O)c2ccccc2C(F)(F)F)CC1` (stereo unspecified), the outcome is reported as “inactive”. For `C[C@H](CO)N1C[C@H](C)[C@H](CN(C)S(=O)(=O)c2cn(C)cn2)Oc2ccc(NC(=O)Nc3ccc(C(F)(F)F)cc3)cc2CC1=O`, the outcome was “inactive”. For `NC(Cc1ccccc1)c1nn[nH]n1` (stereo unspecified), the outcome was “inactive”. `CN1CCN(NC(=O)c2ccc(S(=O)(=O)N3CCCCCC3)cc2)CC1` was tested, and the outcome was “inactive”. `CC(=O)c1ccc(Oc2cc(-c3ccccc3)nc(-c3ccccc3)n2)cc1` was tested, and the outcome was “inactive”. With `O=C(O)c1cc2ccccc2cc1Nc1ccccc1` the outcome was “inactive”. For `CCN(CC)CCCn1c(=S)[nH]c2cc(Cl)ccc2c1=O`, the outcome was “inactive”. In the case of `COC1=CC(=O)OC(CCc2ccc3c(c2)OCO3)C1` (stereo unspecified), the outcome is reported as “inactive”. In the case of `Cc1ccc(C(=O)n2nc(C#N)c(C#N)c2N)cc1`, the outcome is reported as “inactive”. `CC(=O)N1CCN(c2ccc(NC(=O)c3ccc(C(C)(C)C)cc3)cc2)CC1` was tested, and the outcome was “inactive”. For `N#Cc1ccc(OCC(=O)OCC(=O)Nc2ccc(N3CCOCC3)cc2)cc1`, the outcome was “inactive”. With `O=C(Sc1ccc(Cl)cc1)c1ccccn1` the outcome was “inactive”. For `O=[N+]([O-])c1ccc(N2CCCCCC2)c2nonc12`, the outcome was “inactive”. In the case of `Cn1c(N)c(S(=O)(=O)N2CCN(c3ccccc3Cl)CC2)c(=O)n(C)c1=O`, the outcome is reported as “inactive”. In the case of `CCc1c(C)sc(NC(=O)C2CC2c2ccccc2)c1C(N)=O` (stereo unspecified), the outcome is reported as “inactive”. `O=C(/C=C/c1ccc([N+](=O)[O-])cc1)/C=C/c1ccco1` was tested, and the outcome was “inactive”. For `Cc1c(C(=O)C(=O)N2c3ccccc3CC2C)c2ccccc2n1C` (stereo unspecified), the outcome was “inactive”. For `C=CCn1c(C)csc1=Nc1ccc(C(C)=O)cc1`, the outcome was “inactive”. With `O=C(c1cccc(S(=O)(=O)N2CCN(c3ccccc3)CC2)c1)N1CCCCCCC1` the outcome was “inactive”. For `Cc1ccccc1-c1nnc(-c2cccc3ccccc23)o1`, the outcome was “inactive”. In the case of `COc1ccc(C)cc1NC(=O)CSc1nnc(-c2ccc(Br)cc2)o1`, the outcome is reported as “inactive”. In the case of `CCc1cccc(NC(=O)COC(=O)/C=C/c2cccs2)c1`, the outcome is reported as “inactive”. For `COc1ccc(C(=O)c2ccsc2N)cc1`, the outcome was “inactive”. `Cc1ccc(OCCCN2CCOCC2)cc1` was tested, and the outcome was “inactive”. For `Cc1ccc(S(=O)(=O)/N=C2\C=C(Nc3ccc(O)cc3)C(=O)c3ccccc32)cc1`, the outcome was “inactive”. In the case of `O=C(COC(=O)c1cc(S(=O)(=O)Nc2ccccc2Cl)ccc1O)Nc1nc2ccccc2s1`, the outcome is reported as “inactive”. In the case of `O=C(COC(=O)c1ccc(NS(=O)(=O)c2cccs2)cc1O)Nc1nc2ccccc2s1`, the outcome is reported as “inactive”. For `O=C(CSc1nnc(Cc2ccccc2)n1-c1ccccc1)NNC(=O)Cc1ccccc1`, the outcome was “inactive”. For `CCc1nnc(NC(=O)CSc2ncnc3c2oc2ccccc23)s1`, the outcome was “inactive”. `O=C(NCC(c1cccs1)N1CCOCC1)c1cc2ccccc2oc1=O` (stereo unspecified) was tested, and the outcome was “inactive”. With `O=c1c2c3c(sc2nc2n1CCC2)CCCC3` the outcome was “inactive”. In the case of `CCc1cccc2c(C(=O)CN3C(=O)NC(C)(c4cccc5ccccc45)C3=O)c[nH]c12` (stereo unspecified), the outcome is reported as “inactive”. `CC(C)C(NC(=O)c1ccc2c(c1)OCO2)C(=O)N/N=C/c1cccs1` (stereo unspecified) was tested, and the outcome was “inactive”. In the case of `NC(Cc1ccc(C(F)(F)F)cc1)c1csc(NC(=O)Nc2ccccc2)n1` (stereo unspecified), the outcome is reported as “inactive”. For `Oc1ccccc1/C=N/n1c2ccccc2c2ccccc21`, the outcome was “inactive”. In the case of `Oc1ccc(/C=N/N(Cc2ccccc2)c2ccccc2)c(O)c1O`, the outcome is reported as “inactive”. For `CN=c1scc(-c2ccco2)n1/N=C/c1ccc(O)c(O)c1`, the outcome was “inactive”. In the case of `CCN=c1scc(-c2ccco2)n1/N=C/c1ccc(OC)c(O)c1`, the outcome is reported as “inactive”. `CCOC(=O)c1c(-c2ccc(C)s2)csc1NC(=O)c1cccs1` was tested, and the outcome was “inactive”. For `CCOc1ccccc1NC(=O)CSc1nnc(-c2ccncc2)o1`, the outcome was “inactive”. `CCOc1ccc(C(=O)Nc2cc(-c3nc4ccccc4[nH]3)ccc2C)cc1[N+](=O)[O-]` was tested, and the outcome was “inactive”. In the case of `CC(C)NCC(=O)Nc1c2c(nc3ccccc13)CCC2`, the outcome is reported as “inactive”. In the case of `O=c1[nH]nc(-c2ccccc2)cc1-c1ccccc1`, the outcome is reported as “inactive”. With `COc1ccccc1CN1CCCC(C(=O)N2CCCCC2)C1` (stereo unspecified) the outcome was “inactive”. `COc1cccc(/C=N/Nc2nc(C)cc(=O)[nH]2)c1OC` was tested, and the outcome was “inactive”. In the case of `CCOC(=O)C1=C(C)NC(C)=C(C(=O)OCC)C1c1sccc1C`, the outcome is reported as “inactive”. For `COc1cccc(CN(C)C(=S)Nc2ccc(C)c(C)c2)c1`, the outcome was “inactive”. With `CCOc1ccc(-n2c(=O)c3sccc3n(CC(=O)Nc3cccc(OC)c3)c2=O)cc1` the outcome was “inactive”. With `Nc1ccc(NC(=O)NC2CCCCC2)cc1[N+](=O)[O-]` the outcome was “inactive”. For `O=C(Nc1cccc(F)c1)NC1CCCCCCC1`, the outcome was “inactive”. With `N=c1n(Cc2ccccc2)c2ccccc2n1CC(O)c1ccco1` (stereo unspecified) the outcome was “inactive”. For `CC(=O)Nc1ccc(OC(F)(F)C(F)F)c(NC(C)=O)c1`, the outcome was “inactive”. With `CCn1ncc(NC(=S)NCCc2ccccc2)c1C(N)=O` the outcome was “inactive”. With `CC(C)CC(=O)Nc1nnc(S(=O)(=O)N(C)c2ccc(Cl)cc2)s1` the outcome was “inactive”. `COc1ccc(/C=N/NC(=O)CN(C2=NS(=O)(=O)c3ccccc32)c2ccccc2)cc1OC` was tested, and the outcome was “inactive”. In the case of `COc1ccc(/C=N/n2c(SC)nnc(C(C)(C)C)c2=O)cc1OC`, the outcome is reported as “inactive”. `c1ccc(-c2nnc(N3CCCC3)nc2-c2ccccc2)cc1` was tested, and the outcome was “inactive”. In the case of `CC(O)(c1cccnc1)c1nc(-c2cccc(C(F)(F)F)c2)cs1` (stereo unspecified), the outcome is reported as “inactive”. `COc1ccc(CC(=O)Nc2nnc(SCc3ccccc3)s2)cc1S(=O)(=O)N1CCOCC1` was tested, and the outcome was “inactive”. With `COc1ccc(CCNC(=O)c2ccc(Cl)c(S(=O)(=O)N(C)c3ccccc3)c2)cc1` the outcome was “inactive”. With `O=C(COC(=O)c1ccc(Cl)c(S(=O)(=O)N2CCCCCC2)c1)Nc1ccccc1` the outcome was “inactive”. In the case of `O=C(NCCc1c[nH]c2ccccc12)/C(=C/c1ccco1)NC(=O)c1ccco1`, the outcome is reported as “inactive”. With `Cc1ccc(C(=O)OCC(=O)c2ccc(Br)cc2)cc1S(=O)(=O)N1CCOCC1` the outcome was “inactive”. For `CCN(CC)S(=O)(=O)c1cccc(C(=O)NCCCN2CCOCC2)c1`, the outcome was “inactive”.
